Where “and” joins values, the source holds several entries; their conditions need not be identical. Equal values may be shown once. Results filed as inconclusive are left out. Calls of active or inactive are those of the source. Calls come from the whole dose curve; as a rule, active = well fitted curve in the direction sought with a large enough effect; inconclusive = small, poorly fitted or top-dose-only effect, or another doubt; inactive = no such curve, though single readings can be large; an effect the other way counts as inactive or inconclusive. Peptide text beside a SMILES is read from it.
What was measured:
[1] = qHTS of pediatric cancer cell lines to identify multiple opportunities for drug repurposing: Primary screen for MG 63 (6-TG R) cells (AID 1347105); note: nearly all actives have a fitted effect of over 50% in size; note: potency is the fitted concentration of half-maximal effect
How it was run: (§1)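 500-1,000 cells/well; 5 h pre-incubation 37 °C/5% CO2; compound pinned; 48 h; CellTiter-Glo, 15 min RT; luminescence. MIPE 11-pt from 0.78 nM, NPC 8-pt from 0.59 nM final. Bortezomib 2.3 µM final as positive control.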

[2] = qHTS of pediatric cancer cell lines to identify multiple opportunities for drug repurposing: Primary screen for control Hh wild type fibroblast cells (AID 1347106);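 note: series mostly up to about 46 µM; a drop in luminescence marks cytotoxicity and a rise apparent proliferation; nearly all actives have a fitted effect of over 55% in size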
How it was run: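 Cells (500-1,000/well) in growth media were settled 5 h at 37 degrees C, then given compounds for 48 h. Viability was read as CellTiter-Glo luminescence. Primary runs used MIPE at 11 points (0.78 nM-46 µM) and NPC at 8 points (0.59 nM-46 µM); follow-ups used 11 points.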

[3] = qHTS of pediatric cancer cell lines to identify multiple opportunities for drug repurposing: Primary screen for Rh30 cells (AID 1347107); note: series mostly up to about 46 µM; nearly all actives have a fitted effect of over 75% in size
How it was run: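 Cells (500-1,000/well) rested 5 h, then received compounds for 48 h; metabolically active cells were measured by CellTiter-Glo luminescence. Final concentrations spanned up to 46 µM (MIPE, 11-point) or 0.59 nM-46 µM (NPC, 8-point) in primary screens, 11-point in follow-ups.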

[4] = qHTS of pediatric cancer cell lines to identify multiple opportunities for drug repurposing: Primary screen for Rh41 cells (AID 1347108);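 note: series mostly up to about 46 µM; luminescence drop marks cytotoxic hits; nearly all actives have a fitted effect of over 70% in size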
How it was run: as §1

Measured: Potency

CCCCC(CC)COC(=O)C(C#N)=C(c1ccccc1)c1ccccc1 (stereo unspecified)
inactive: [1] | [2] | [3]

CC(=O)Nc1ccc(O)cc1
inactive: all assays above

Cc1ccc(C(=O)c2cc(O)c(O)c([N+](=O)[O-])c2)cc1
inactive: all assays above

Cc1cccc(-c2[nH]ncc2-c2ccc3ncccc3n2)n1
inactive: [1] | [2] | [3]

Cc1ncc([N+](=O)[O-])n1CC(C)O (stereo unspecified)
inactive: all assays above

CCCc1cc(=O)[nH]c(=S)[nH]1
inactive: all assays above

CC(C)[C@H](N)C(=O)OCCOCn1cnc2c(=O)[nH]c(N)nc21
inactive: all assays above

CN1CCC(=C2c3ccccc3CCc3sccc32)CC1
inactive: all assays above

CC1(C)NC(=O)N(c2ccc([N+](=O)[O-])c(C(F)(F)F)c2)C1=O
inactive: all assays above

COc1c(O)cc2c(c1O)[C@@H]1O[C@H](CO)[C@@H](O)[C@H](O)[C@H]1OC2=O
inactive: all assays above

Cc1cc2cc3c(C)cc(=O)oc3c(C)c2o1
inactive: [1] | [2] | [3]

O=c1ccc2ccc(O)c(O)c2o1
inactive: [1] | [2] | [3]

CCN(CC)CCOc1ccc(Cc2ccccc2)cc1
inactive: all assays above

O=C(O)c1cccc(-c2noc(-c3ccccc3F)n2)c1
inactive: [1] | [2] | [3]

NC(=O)Cc1cccc(C(=O)c2ccccc2)c1N
inactive: all assays above

CC(C)[N+]1(C)[C@@H]2CC[C@H]1CC(OC(=O)C(CO)c1ccccc1)C2 (stereo partly specified)
inactive: [1] | [2]

O=C(CS(=O)Cc1ccco1)NCC=CCOc1cc(CN2CCCCC2)ccn1 (stereo unspecified)
inactive: all assays above

Cc1cc2c(s1)Nc1ccccc1N=C2N1CCN(C)CC1
inactive: all assays above

O=C1c2ccccc2-c2n[nH]c3cccc1c23
inactive: [1] | [2]

CN(C)CCCC1(c2ccc(F)cc2)OCc2cc(C#N)ccc21 (stereo unspecified)
inactive: [1] | [2] | [3]

Cc1nc2n(c(=O)c1CCN1CCC(c3noc4cc(F)ccc34)CC1)CCCC2
inactive: all assays above

N=C(N=C(N)N)N1CCOCC1
inactive: all assays above

CN(C)[C@@H](CCOc1cccc2ccccc12)c1ccccc1
inactive: all assays above

COC(=O)[C@H](Cc1ccccc1)NC(=O)[C@@H](N)CC(=O)O (H-Asp-Phe-OMe)
inactive: all assays above

O=c1c(O)c(-c2ccc(O)cc2O)oc2cc(O)cc(O)c12
inactive: [1] | [2] | [3]

Cc1nc(-c2ccc(OCC(C)C)c(C#N)c2)sc1C(=O)O
inactive: all assays above

O=C(NOCC1CC1)c1ccc(F)c(F)c1Nc1ccc(I)cc1Cl
inactive: [2]
active: [1] 26.6 µM and 11.8 µM

CCC1=C(C)CN(C(=O)NCCc2ccc(S(=O)(=O)NC(=O)NC3CCC(C)CC3)cc2)C1=O (stereo unspecified)
inactive: all assays above

O=P(O)(O)C(O)(Cn1ccnc1)P(=O)(O)O
inactive: all assays above

Cc1nccn1CC1CCc2c(c3ccccc3n2C)C1=O (stereo unspecified)
inactive: all assays above

O=C(O)CCNC(=O)c1ccc(N=Nc2ccc(O)c(C(=O)O)c2)cc1
inactive: all assays above

COC(=O)N[C@H](C(=O)N[C@@H](Cc1ccccc1)[C@@H](O)CN(Cc1ccc(-c2ccccn2)cc1)NC(=O)[C@@H](NC(=O)OC)C(C)(C)C)C(C)(C)C
inactive: all assays above

CCOC(=O)c1c(C)n(C)c2ccc(O)cc12
inactive: all assays above

Cc1cccc(CN2CCN(C(c3ccccc3)c3ccc(Cl)cc3)CC2)c1 (stereo unspecified)
inactive: all assays above

Cc1cccc(C)c1OCC(=O)N[C@@H](Cc1ccccc1)[C@@H](O)C[C@H](Cc1ccccc1)NC(=O)[C@H](C(C)C)N1CCCNC1=O
inactive: [1] | [2] | [3]
